A number with no mark means an inactive call.
How the values were obtained:
Test in all cases: log2 ratio of Biotin-Ahx-Ub-VS probe labelling (fragment/DMSO); higher = less target engagement (more negative = stronger competition), active = hit call of the paper (q ≤ 0.05, log2 ratio ≤ -1)
Conditions in all cases: compound concentration: 200 uM; treatment time: 3 h
OTUD6B = molecular target: T1, OTUD6B (UniProt Q8N6M0)
T1 sequence (whole entry): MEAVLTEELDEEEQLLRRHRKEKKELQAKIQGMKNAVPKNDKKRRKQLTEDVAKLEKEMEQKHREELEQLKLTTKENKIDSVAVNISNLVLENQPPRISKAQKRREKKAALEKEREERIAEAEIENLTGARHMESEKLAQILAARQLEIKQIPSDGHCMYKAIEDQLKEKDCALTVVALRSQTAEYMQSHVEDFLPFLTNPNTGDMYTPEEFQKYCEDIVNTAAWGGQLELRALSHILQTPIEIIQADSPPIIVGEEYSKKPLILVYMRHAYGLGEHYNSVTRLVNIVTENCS
Method in brief: (§1)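 HEK293T lysate (495 µg per sample, in Tris/CHAPS/IGEPAL buffer with protease inhibitors) was treated in triplicate with fragment at 200 µM or with DMSO for 3 h. It was then treated with Biotin-Ahx-Ub-VS (0.5 µM final) for 1 h. Labelled DUBs were NeutrAvidin-enriched, digested with LysC and trypsin, and run by diaPASEF LC-MS/MS. Spectronaut label-free quantities were global-median-normalised. Values are average log2 ratios fragment/DMSO by unpaired t-test, using proteins with ≥2 unique peptides.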

OTUD7B = molecular target: T2, OTUD7B (UniProt Q6GQQ9)
T2 sequence (whole entry): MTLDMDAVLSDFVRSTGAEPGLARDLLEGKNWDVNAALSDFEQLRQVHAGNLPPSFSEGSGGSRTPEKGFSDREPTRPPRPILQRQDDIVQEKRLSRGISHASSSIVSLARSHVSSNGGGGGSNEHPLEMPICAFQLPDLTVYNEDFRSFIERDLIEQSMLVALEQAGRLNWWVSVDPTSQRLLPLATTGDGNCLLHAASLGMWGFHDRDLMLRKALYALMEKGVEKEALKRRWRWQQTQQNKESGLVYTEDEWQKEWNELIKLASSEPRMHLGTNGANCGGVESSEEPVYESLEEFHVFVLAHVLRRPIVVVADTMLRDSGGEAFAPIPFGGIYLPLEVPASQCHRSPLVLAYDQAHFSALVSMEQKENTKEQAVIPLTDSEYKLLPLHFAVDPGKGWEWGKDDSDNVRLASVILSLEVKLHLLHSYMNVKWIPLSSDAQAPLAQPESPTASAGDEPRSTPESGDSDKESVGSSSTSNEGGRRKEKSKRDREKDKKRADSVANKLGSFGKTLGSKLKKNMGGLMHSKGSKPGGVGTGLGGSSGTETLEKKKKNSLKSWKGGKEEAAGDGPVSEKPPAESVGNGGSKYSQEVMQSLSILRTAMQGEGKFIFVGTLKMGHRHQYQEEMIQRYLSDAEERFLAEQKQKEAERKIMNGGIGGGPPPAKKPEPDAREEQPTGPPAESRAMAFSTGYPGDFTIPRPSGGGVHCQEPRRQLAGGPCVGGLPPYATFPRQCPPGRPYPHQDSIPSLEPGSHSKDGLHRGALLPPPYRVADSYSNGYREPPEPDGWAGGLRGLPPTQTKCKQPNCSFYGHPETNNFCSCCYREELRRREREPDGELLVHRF
Method in brief: as §1

PRPF8 = PRPF8 (UniProt Q6P2Q9)
Method in brief: as §1

PSMD7 = molecular target: T3, PSMD7 (UniProt P51665)
T3 sequence (whole entry): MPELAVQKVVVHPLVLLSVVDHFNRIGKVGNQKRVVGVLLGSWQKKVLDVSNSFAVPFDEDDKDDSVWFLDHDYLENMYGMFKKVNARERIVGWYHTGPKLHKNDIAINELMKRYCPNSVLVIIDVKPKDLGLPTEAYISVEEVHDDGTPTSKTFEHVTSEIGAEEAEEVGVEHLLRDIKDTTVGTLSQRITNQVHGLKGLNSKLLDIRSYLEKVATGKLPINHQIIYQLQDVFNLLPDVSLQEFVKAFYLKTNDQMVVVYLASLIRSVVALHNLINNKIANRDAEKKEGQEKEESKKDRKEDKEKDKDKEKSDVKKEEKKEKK
Method in brief: as §1

UCHL1 = UCHL1 (UniProt P09936)
Method in brief: as §1

UCHL3 = molecular target: T4, UCHL3 (UniProt P15374)
T4 sequence (whole entry): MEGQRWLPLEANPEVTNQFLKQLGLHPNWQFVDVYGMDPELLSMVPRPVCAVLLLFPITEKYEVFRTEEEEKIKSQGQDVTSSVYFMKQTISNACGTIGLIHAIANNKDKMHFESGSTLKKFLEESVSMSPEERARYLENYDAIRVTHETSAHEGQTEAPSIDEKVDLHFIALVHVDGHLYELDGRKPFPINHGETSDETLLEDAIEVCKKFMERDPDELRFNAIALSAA
Method in brief: as §1

UCHL5 = molecular target: T5, UCHL5 (UniProt Q9Y5K5)
T5 sequence (whole entry): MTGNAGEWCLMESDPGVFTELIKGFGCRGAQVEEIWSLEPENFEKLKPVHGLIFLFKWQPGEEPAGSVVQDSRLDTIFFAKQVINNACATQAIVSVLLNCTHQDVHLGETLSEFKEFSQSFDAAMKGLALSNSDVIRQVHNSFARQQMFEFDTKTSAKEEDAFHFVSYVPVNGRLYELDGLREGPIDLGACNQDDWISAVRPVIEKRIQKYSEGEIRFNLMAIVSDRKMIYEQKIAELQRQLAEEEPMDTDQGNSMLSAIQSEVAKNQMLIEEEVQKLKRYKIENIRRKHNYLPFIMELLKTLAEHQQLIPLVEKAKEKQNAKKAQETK
Method in brief: as §1

USP10 = USP10 (UniProt Q14694)
Method in brief: as §1

USP15 = molecular target: T6, USP15 (UniProt Q9Y4E8)
T6 sequence (whole entry): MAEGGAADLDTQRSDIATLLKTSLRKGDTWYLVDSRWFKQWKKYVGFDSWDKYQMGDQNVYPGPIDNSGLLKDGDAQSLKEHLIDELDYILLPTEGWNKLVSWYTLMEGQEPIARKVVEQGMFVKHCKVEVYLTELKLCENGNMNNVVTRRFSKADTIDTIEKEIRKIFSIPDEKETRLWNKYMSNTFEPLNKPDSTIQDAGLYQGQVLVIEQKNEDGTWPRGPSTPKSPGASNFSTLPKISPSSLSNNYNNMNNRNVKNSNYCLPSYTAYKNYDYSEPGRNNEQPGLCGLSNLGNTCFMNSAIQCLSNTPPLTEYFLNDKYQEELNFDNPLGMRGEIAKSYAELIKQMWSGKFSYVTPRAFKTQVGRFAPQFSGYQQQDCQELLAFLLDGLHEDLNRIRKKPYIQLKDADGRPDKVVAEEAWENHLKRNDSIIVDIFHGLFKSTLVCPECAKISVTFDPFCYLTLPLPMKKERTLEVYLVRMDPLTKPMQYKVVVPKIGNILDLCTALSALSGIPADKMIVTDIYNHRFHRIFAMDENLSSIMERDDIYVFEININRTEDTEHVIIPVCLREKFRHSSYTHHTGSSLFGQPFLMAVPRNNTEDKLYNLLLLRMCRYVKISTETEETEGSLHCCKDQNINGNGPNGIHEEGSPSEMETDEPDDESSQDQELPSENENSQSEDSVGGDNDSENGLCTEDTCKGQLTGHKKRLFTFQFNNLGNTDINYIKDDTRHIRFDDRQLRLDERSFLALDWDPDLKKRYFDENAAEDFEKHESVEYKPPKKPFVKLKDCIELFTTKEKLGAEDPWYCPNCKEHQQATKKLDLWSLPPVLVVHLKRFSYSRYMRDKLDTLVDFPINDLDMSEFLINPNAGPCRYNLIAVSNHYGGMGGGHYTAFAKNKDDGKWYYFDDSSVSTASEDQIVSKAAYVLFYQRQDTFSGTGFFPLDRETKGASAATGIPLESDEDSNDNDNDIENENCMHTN
Method in brief: as §1

USP16 = USP16 (UniProt Q9Y5T5)
Method in brief: as §1

Chain of UCHL1 (P09936 whole entry, looked up): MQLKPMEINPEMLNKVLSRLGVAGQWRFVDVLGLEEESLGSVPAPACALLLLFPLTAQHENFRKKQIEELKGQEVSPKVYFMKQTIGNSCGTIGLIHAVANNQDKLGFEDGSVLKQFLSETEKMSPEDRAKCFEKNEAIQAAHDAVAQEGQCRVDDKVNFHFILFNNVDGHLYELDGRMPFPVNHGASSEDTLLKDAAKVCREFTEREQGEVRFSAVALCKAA
Chain of USP16 (Q9Y5T5 whole entry, looked up): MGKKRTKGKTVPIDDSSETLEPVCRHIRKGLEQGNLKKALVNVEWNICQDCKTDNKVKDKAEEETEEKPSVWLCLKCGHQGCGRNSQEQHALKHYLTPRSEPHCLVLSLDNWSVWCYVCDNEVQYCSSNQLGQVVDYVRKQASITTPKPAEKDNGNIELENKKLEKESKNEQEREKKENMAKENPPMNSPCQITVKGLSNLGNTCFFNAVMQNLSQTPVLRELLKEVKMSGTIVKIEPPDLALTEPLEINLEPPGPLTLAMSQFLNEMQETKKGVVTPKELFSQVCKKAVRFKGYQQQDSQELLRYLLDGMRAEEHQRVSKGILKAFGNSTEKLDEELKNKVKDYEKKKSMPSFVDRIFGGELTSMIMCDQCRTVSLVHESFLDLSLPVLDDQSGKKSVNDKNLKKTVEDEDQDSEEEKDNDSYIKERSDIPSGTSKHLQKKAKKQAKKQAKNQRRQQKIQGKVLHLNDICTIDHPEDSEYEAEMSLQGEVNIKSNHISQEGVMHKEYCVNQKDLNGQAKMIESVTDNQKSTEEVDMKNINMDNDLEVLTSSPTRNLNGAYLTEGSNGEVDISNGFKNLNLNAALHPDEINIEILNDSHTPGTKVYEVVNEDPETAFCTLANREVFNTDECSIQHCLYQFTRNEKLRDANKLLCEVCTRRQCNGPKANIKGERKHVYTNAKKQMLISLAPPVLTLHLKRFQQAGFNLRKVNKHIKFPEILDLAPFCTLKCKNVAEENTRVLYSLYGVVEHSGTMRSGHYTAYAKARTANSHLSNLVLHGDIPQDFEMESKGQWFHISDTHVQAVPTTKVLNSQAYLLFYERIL
Chain of USP10 (Q14694 whole entry): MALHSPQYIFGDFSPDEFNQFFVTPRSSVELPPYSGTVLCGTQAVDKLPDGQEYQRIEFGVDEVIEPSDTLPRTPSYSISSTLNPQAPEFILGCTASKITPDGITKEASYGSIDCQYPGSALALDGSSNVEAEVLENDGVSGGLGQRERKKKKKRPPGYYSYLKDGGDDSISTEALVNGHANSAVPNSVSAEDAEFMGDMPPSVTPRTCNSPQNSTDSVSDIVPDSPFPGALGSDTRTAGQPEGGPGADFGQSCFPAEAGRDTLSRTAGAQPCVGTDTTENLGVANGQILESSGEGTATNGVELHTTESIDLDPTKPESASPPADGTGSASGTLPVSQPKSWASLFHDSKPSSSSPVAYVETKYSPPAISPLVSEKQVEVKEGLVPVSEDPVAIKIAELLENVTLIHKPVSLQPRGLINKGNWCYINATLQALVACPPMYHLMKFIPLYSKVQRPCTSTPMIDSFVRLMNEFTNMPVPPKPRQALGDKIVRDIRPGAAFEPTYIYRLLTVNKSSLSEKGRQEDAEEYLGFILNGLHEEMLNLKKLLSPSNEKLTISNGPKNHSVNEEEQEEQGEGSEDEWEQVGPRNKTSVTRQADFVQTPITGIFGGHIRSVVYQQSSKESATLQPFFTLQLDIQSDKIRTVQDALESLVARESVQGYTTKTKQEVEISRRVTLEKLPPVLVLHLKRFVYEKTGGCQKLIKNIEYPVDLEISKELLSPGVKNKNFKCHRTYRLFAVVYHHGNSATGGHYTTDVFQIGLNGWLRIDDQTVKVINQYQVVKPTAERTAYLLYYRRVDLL

SMILES: Cc1ccc(CNC(=O)CCl)nc1C.Cl
- log2 ratio of Biotin-Ahx-Ub-VS probe labelling (OTUD6B): 0.146
- log2 ratio of Biotin-Ahx-Ub-VS probe labelling (OTUD7B): -0.314
- log2 ratio of Biotin-Ahx-Ub-VS probe labelling (PRPF8): 0.14
- log2 ratio of Biotin-Ahx-Ub-VS probe labelling (PSMD7): -0.305
- log2 ratio of Biotin-Ahx-Ub-VS probe labelling (UCHL1): -1.07 (active)
- log2 ratio of Biotin-Ahx-Ub-VS probe labelling (UCHL3): 0.499
- log2 ratio of Biotin-Ahx-Ub-VS probe labelling (UCHL5): -0.0227
- log2 ratio of Biotin-Ahx-Ub-VS probe labelling (USP10): -0.0933
- log2 ratio of Biotin-Ahx-Ub-VS probe labelling (USP15): 0.144
- log2 ratio of Biotin-Ahx-Ub-VS probe labelling (USP16): 0.174

Source: the supplement of paper PMC11732987, “Enantioselective OTUD7B fragment discovery through chemoproteomics screening and high-throughput optimisation” (Communications Chemistry, 2025)
